Experimental findings from PubChem BioAssay (NCI) are described below.

Compounds without any hit were thinned out: in the full panel of roughly 83,000, 20% have a hit.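 Interpretation: 100, growth as untreated; towards 0, rising growth inhibition; 0, no net growth; 0 to -100, cell death. Compounds scoring below 10 were considered active.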 Unmarked numbers belong to inactive results. Calls of active or inactive are those of the source.

Holding throughout (test): NCI-60 one-dose screen, 48 h (100 = growth as untreated, 0 = no growth, -100 = all killed)
What all share (conditions): 10 µM

For test [1], the system named is SR leukemia.
In test [2] the test system is RPMI-8226 leukemia.
Test [3] relates to OVCAR-8 ovarian.
Test [4] has as its system OVCAR-5 ovarian.
Test [5] relates to OVCAR-4 ovarian.
Test [6] relates to SK-OV-3 ovarian.
Test [7] concerns IGROV1 ovarian.
The test system of test [8] is OVCAR-3 ovarian.
In test [9] the test system is HS 578T breast.
In test [10] the test system is NCI/ADR-RES ovarian.
Test [11] relates to T-47D breast.
Test [12] concerns BT-549 breast.
For test [13], the system named is SW-620 colon.
For test [14], the system named is MCF7 breast.
The test system of test [15] is HCT-116 colon.
Test [16] has as its system HCC-2998 colon.
For test [17], the system named is KM12 colon.
Test [18] deals with MDA-MB-435 melanoma.

With `CCCN(CCC)CCCNC(=O)c1cc2c(-c3ccc(OC)c(OC)c3)nn(C)c2s1`, the growth in test [1] is 4.41% (active); in [2], -10.5% (active); in [3], 4.29% (active); in test [4] it was 69.5%; in [5] it was 22.1%; in [6] it was 24%. For the same compound, the growth in test [7] was 35.5%; in test [8], -10.1% (active); in test [9] it was 11.5%; in test [10] it was -8.48% (active); in test [11], 24.5%; in [12], 13.7%. Besides, the growth was 10.8% in test [13]; 11.2% in test [14]; 13.7% in test [15]; 67.2% in [16]; 6.62% (active) in [17].

Take `Clc1cc(Cl)c(OCCCCCCN2CCNCC2)c(Cl)c1`: the growth in [1] was -13.9% (active); in test [2], -24.9% (active); in [3] it was 76%; in test [4], 71%; in [5] it was 86.9%; in [6], 98%. In addition, the growth in test [7] is 46.6%; in [8], 45.7%; in test [10] it was 75.8%; in [11], 39.8%; in test [12], 70.4%; in test [18], 10.5%. In addition, the growth is -44% (active) in test [13]; -24.5% (active) in test [14]; 12% in test [15]; -34% (active) in [16]; 21.3% in test [17].

In the case of `NC1CCC(Nc2nc(NCc3ccc(-c4ccccc4O)nc3)c3ncn(C4CCCC4)c3n2)CC1` (stereo not drawn), the growth in test [1] is -41.3% (active); in [2], -28% (active); in test [3] it was 7.26% (active); in [4] it was 19.3%; in test [5] it was 6.5% (active); in test [6], 8.5% (active). Besides, the growth in test [7] was 8.35% (active); in test [8] it was -6.34% (active); in test [10], 10.3%; in [11] it was -34.2% (active); in test [12] it was -28% (active); in test [18] it was -81.5% (active). Also, the growth in [13] was 0.393% (active); in [14] it was -62.4% (active); in [15] it was -55.8% (active); in test [16], -73.3% (active); in test [17], -16.2% (active).

For the compound `Cc1cnc(C=O)c2cccc([N+](=O)[O-])c12`, the growth in test [1] is 16.5%; in [2], 68.1%; in [3], 87.3%; in test [4] it was 95%; in test [5] it was 82.1%; in test [6] it was 99.6%. For the same compound, the growth was 95.9% in [7]; 101% in test [8]; 94.9% in [9]; 82.3% in test [11]; 88.5% in test [12]; 106% in test [18]. In addition, the growth in test [13] was 47.4%; in [14], 75.8%; in test [15], 17.5%; in [16], 101%; in [17], 99.2%.

Consider `NS(=O)(=O)c1ccc(N2N=C(c3ccc(-c4ccccc4)cc3)CC2c2ccc(Cl)cc2)cc1` (stereo not drawn), for which the growth in test [1] was 73.5%; in test [2] it was 63.4%; in test [3] it was 78%; in test [4], 95%; in [5], 76.1%; in test [6] it was 95%. Besides, the growth is 88.1% in test [7]; 94.3% in test [8]; 84.5% in [10]; 74.6% in test [11]; 116% in test [12]; 77.4% in [18]. Besides, the growth was 93.2% in [13]; 62.6% in test [14]; 50.4% in [15]; 89.3% in [16]; 68.6% in test [17].

For the compound `OC(CNC1CCCC1)Cn1c2ccccc2c2ccccc21` (stereo not drawn), the growth in [1] is -32.5% (active); in [2], 1.44% (active); in [3] it was 24.2%; in [4], 103%; in [5], 36.2%; in test [6], 59.7%. Besides, the growth in test [7] is 30.9%; in [8], 36.4%; in test [10] it was 15.1%; in [11] it was -1.44% (active); in test [12], 53.8%; in test [18], -2.91% (active). For the same compound, the growth in test [13] is -25.5% (active); in test [14] it was -66.2% (active); in test [15], -37.3% (active); in [16], 1.39% (active); in test [17] it was 21.6%.

In the case of `COc1ccc(-c2cc(/C=C/C(=O)c3ccc(N)cc3)[nH]n2)cc1OC`, the growth was 10.3% in test [1]; -12.6% (active) in [2]; 15.2% in [3]; 45% in test [4]; 24.4% in test [5]; 39% in test [6]. The growth in [7] is 29.1%; in test [8] it was 5.89% (active); in [10] it was 78.6%; in [11], 50.3%; in test [12] it was 55.4%; in [18], 46.8%. Besides, the growth in test [13] was 10.2%; in [14], 14.9%; in [15], 17.4%; in [16], 38.8%; in test [17] it was 5.98% (active).

On to `CCOC(=O)[C@@H]1[C@H](c2ccccc2)[C@H]([N+](=O)[O-])[C@H](c2cn(-c3ccccc3)nc2C)N1Cc1ccccc1`, for which the growth in test [1] was 46.9%; in test [2], 50%; in test [3], 71.4%; in test [4] it was 106%; in [5], 77.5%; in test [6], 84.3%. Also, the growth was 99.9% in [7]; 82.8% in test [8]; 90.5% in test [9]; 71.6% in test [10]; 44% in [11]; 92.3% in [18]. Also, the growth in test [13] is 73.1%; in test [14], 67.6%; in [15], 37.5%; in test [16], 94%; in test [17], 88%.

In the case of `O=C(N/N=C\c1cc(Cl)ccc1O)c1ccncc1`, the growth is 26.8% in test [1]; 52.7% in test [2]; 44.5% in test [3]; 83.9% in test [4]; 31.4% in test [5]; 59.4% in test [6]. Also, the growth in test [7] was 33%; in test [8] it was 19.1%; in test [9], 125%; in [10] it was 26.8%; in test [11] it was 30.1%; in [18], 89.4%. For the same compound, the growth in test [13] was 64.7%; in [14], 14.6%; in [15], 24.6%; in test [16] it was 45.2%; in [17] it was 53.6%.
